AC50 and outcome data for eight compounds are collected here from PubChem BioAssay (EPA / NIEHS).

As a reminder, the AC50 is the concentration at which the activity in the assay is half-maximal.

Inconclusive results are not listed. Calls of active or inactive are those of the source. How the source made its calls: active means hit-call score of the fitted dose curve at least 0.9, where 1 is the maximum; inconclusive means response in the unintended direction; inactive means score below 0.9.

Sequence of human Adrenergic, Alpha 2A Receptor (Adra2A), ADRA2A (gene 150) (P08913 whole entry, looked up): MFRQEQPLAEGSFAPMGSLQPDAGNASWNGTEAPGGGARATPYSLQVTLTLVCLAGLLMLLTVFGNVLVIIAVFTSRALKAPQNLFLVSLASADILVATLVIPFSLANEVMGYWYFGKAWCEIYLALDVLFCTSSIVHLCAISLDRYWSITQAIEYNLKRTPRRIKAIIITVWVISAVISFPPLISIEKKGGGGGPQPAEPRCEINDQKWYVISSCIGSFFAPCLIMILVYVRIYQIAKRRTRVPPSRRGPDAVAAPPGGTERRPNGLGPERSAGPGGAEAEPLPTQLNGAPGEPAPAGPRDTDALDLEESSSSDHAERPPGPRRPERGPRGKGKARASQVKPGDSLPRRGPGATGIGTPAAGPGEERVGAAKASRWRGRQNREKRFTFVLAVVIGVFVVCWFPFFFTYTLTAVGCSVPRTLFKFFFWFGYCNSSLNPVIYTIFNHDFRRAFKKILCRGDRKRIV
Sequence of human Adrenergic, Beta 3 Receptor (Adrb3), ADRB3 (gene 155) (P13945 whole entry, looked up): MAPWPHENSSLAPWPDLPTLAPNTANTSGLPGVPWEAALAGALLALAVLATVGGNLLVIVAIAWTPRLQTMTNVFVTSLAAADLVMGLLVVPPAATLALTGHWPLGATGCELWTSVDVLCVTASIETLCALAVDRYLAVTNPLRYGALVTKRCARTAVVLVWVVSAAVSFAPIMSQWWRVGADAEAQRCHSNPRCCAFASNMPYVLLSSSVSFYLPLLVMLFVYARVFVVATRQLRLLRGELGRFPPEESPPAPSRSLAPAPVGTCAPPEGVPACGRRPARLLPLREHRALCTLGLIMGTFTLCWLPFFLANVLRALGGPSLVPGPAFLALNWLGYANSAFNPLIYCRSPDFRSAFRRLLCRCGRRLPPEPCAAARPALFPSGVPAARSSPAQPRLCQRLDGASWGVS
Sequence of human Adrenergic, Alpha 2c Receptor (Adra2C), ADRA2C (gene 152) (P18825 whole entry, looked up): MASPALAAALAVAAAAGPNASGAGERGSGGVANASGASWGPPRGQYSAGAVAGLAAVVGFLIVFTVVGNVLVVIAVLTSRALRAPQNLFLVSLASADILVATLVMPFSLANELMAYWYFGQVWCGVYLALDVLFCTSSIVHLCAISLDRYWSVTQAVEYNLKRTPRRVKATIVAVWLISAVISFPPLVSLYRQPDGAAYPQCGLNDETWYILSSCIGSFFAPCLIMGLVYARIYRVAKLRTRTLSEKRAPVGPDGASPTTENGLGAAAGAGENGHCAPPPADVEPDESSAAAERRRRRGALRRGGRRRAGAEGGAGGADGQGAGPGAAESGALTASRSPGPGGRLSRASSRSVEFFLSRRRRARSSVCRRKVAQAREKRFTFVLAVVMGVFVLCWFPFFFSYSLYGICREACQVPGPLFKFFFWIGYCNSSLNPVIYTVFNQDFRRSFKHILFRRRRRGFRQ
Sequence of Beta-2 adrenergic receptor (Homo sapiens) (P07550 whole entry, looked up): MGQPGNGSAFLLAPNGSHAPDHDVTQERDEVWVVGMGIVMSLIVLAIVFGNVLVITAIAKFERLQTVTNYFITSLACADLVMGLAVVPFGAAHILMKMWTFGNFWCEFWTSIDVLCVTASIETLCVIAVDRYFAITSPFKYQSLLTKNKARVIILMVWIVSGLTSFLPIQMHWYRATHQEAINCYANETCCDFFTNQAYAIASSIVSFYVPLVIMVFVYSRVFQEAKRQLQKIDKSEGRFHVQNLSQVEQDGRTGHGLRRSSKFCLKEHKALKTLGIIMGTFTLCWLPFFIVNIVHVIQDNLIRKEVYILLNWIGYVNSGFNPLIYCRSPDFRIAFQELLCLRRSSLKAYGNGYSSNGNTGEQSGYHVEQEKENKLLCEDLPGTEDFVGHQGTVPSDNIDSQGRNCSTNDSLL
Sequence of human Adrenergic, Beta 1 Receptor (Adrb1), ADRB1 (gene 153) (P08588 whole entry, looked up): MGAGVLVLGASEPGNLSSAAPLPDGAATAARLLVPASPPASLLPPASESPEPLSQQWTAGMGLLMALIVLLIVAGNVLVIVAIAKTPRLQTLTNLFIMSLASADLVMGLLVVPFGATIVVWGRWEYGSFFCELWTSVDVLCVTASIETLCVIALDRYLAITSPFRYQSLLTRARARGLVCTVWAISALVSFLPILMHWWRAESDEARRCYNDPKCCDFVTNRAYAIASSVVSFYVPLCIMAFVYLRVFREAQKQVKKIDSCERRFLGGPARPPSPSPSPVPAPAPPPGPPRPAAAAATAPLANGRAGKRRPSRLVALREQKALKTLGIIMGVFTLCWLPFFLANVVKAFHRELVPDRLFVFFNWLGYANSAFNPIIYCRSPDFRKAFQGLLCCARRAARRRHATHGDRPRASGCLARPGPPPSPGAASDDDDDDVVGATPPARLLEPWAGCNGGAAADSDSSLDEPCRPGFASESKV

For the first experiment, the target named is human Adrenergic, Alpha 2A Receptor (Adra2A), ADRA2A (gene 150) (UniProt P08913). In words: NVS_GPCR_hAdra2A: NovaScreen (NVS) G Protein-Coupled Receptor Assay for human Adrenergic, Alpha 2A Receptor (Adra2A) (AID 2283257). As to the method:
NVS_GPCR_hAdra2A is a biochemical, single-readout assay that uses extracted gene-proteins from HT29 in a cell-free assay. Measurements were taken 1 hour after chemical dosing in a 48-well plate.NVS_GPCR_hAdra2A is one of one assay component(s) measured or calculated from the NVS_GPCR_hAdra2A assay. It is designed to make measurements of radioligand binding, a form of binding reporter, as detected with scintillation counting signals by Filter-based radiodetection technology.Data from the assay component NVS_GPCR_hAdra2A was analyzed into 1 assay endpoint. This assay endpoint, NVS_GPCR_hAdra2A, was analyzed in the positive analysis fitting direction relative to DMSO as the negative control and baseline of activity. Using a type of binding reporter, loss-of-signal activity can be used to understand changes in the binding as they relate to the gene ADRA2A. Furthermore, this assay endpoint can be referred to as a primary readout, because the performed assay has only produced 1 assay endpoint. To generalize the intended target to other relatable targets, this assay endpoint is annotated to the gpcr intended target family, where the subfamily is rhodopsin-like receptor.
Binding assays used specific radioligands (tritiated, iodinated) with non-radioactive competitive displacement ligands in agonist or antagonist protocols (as indicated) and various reference compounds and inhibitors to titrate specific binding to receptors and transporters. Most enzyme assays (CYPs, kinases, phosphatases, proteases, HDACs) used recombinant protein and specific substrates (fluorescence mostly, some colorimetric and radioactive) and inhibitors, followed by a biochemical separation of substrate and product. All assays for the biochemical HTS were initially run in duplicate at a single concentration (10 uM for CYP450 assays and 25 uM for all others). […] Each assay was run with positive and negative controls, and concurrent controls on every plate. The follow-up (secondary) screen tested active chemical-pairs in concentration series, as well as a few additional assays not tested in the primary screen, some selected negative inactives, and several cases re-run in the concentration series for confirmatory purposes.
As to `CCC(=O)C(CC(C)N(C)C)(c1ccccc1)c1ccccc1` (stereo unspecified), the half-maximal activity concentration (AC50) was 16 µM (active).
As for `CCN1CCC2(CC1)COc1cc3c(cc12)N(C(=O)c1ccc(-c2ccc(-c4nnc(C)o4)cc2C)cc1)CC3`, the concentration at half-maximal activity (AC50) is 13.9 µM (active).
Turning to `CC(=O)[O][Hg][c]1ccccc1`, the AC50 was 20.1 µM (active).
Consider `C=C(C)C(=O)[O][Sn]([CH2]CCC)([CH2]CCC)[CH2]CCC`, for which the AC50 is 4.06 µM (active).

Another experiment concerns the target human Adrenergic, Beta 1 Receptor (Adrb1), ADRB1 (gene 153) (UniProt P08588). In words: NVS_GPCR_hAdrb1: NovaScreen (NVS) G Protein-Coupled Receptor Assay for human Adrenergic, Beta 1 Receptor (Adrb1) (AID 2283258). The essentials: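 Cell-free radioligand displacement on receptor from human neuroepithelioma cells; 2 h after dosing, filter-based scintillation counting. Primary screen in duplicate at 25 uM, actives retested in concentration series; loss of signal vs DMSO baseline.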
Consider `CC(=O)[O][Hg][c]1ccccc1`, for which the concentration at half-maximal activity (AC50) is 0.993 µM (active).
The same measure, in the same setting: the result for `C=C(C)C(=O)[O][Sn]([CH2]CCC)([CH2]CCC)[CH2]CCC` reads 0.925 µM (active).
As to `O=C1C2(Cl)C3(Cl)C4(Cl)C(Cl)(Cl)C5(Cl)C3(Cl)C1(Cl)C5(Cl)C24Cl` (stereo unspecified), the half-maximal activity concentration (AC50) is 0.978 µM (active).

The target in another experiment is human Adrenergic, Alpha 2c Receptor (Adra2C), ADRA2C (gene 152) (UniProt P18825). Briefly: NVS_GPCR_hAdra2C: NovaScreen (NVS) G Protein-Coupled Receptor Assay for human Adrenergic, Alpha 2c Receptor (Adra2C) (AID 2283259). An outline of the steps:
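Radioligand binding on Sf9-expressed receptor membranes, 1 h after chemical dosing, filter-based scintillation read-out. Loss of binding fitted positively versus DMSO; primary duplicate screen at 25 uM, actives retested in concentration series.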
Take `CCC(=O)C(CC(C)N(C)C)(c1ccccc1)c1ccccc1` (stereo unspecified): the compound was called inactive.
For `O=C(O)C(F)(F)C(F)(F)C(F)(F)C(F)(F)C(F)(F)C(F)(F)C(F)(F)C(F)(F)C(F)(F)C(F)(F)F`, the AC50 was 4.5 µM (active).
On to `CCN1CCC2(CC1)COc1cc3c(cc12)N(C(=O)c1ccc(-c2ccc(-c4nnc(C)o4)cc2C)cc1)CC3`, for which the AC50 is 14.3 µM (active).
In the case of `CC(=O)[O][Hg][c]1ccccc1`, the AC50 is 0.252 µM (active).
In the case of `C=C(C)C(=O)[O][Sn]([CH2]CCC)([CH2]CCC)[CH2]CCC`, the half-maximal activity concentration (AC50) was 0.281 µM (active).
Turning to `CC(C)(C)CC(C)(C)c1ccc(O)cc1`, the AC50 was 25 µM (active).

For another experiment, the target named is Beta-2 adrenergic receptor (Homo sapiens) (UniProt P07550). Briefly: NVS_GPCR_hAdrb2: NovaScreen (NVS) G Protein-Coupled Receptor Assay for human Adrenergic, Beta 2 Receptor (Adrb2) (AID 2283261). The essentials:
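Filter-based radioligand binding using receptor prepared from CHO cells, 1 h incubation, scintillation counting. Primary screen in duplicate at 25 uM, actives retested in concentration series; loss of binding relative to DMSO.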
For the compound `CCN1CCC2(CC1)COc1cc3c(cc12)N(C(=O)c1ccc(-c2ccc(-c4nnc(C)o4)cc2C)cc1)CC3`, the AC50 was 23.4 µM (active).
Same read-out and setting: the result for `CC(=O)[O][Hg][c]1ccccc1` reads 0.934 µM (active); that for `C=C(C)C(=O)[O][Sn]([CH2]CCC)([CH2]CCC)[CH2]CCC`, 4.57 µM (active).

The next experiment addresses human Adrenergic, Beta 3 Receptor (Adrb3), ADRB3 (gene 155) (UniProt P13945). In words: NVS_GPCR_hAdrb3: NovaScreen (NVS) G Protein-Coupled Receptor Assay for human Adrenergic, Beta 3 Receptor (Adrb3) (AID 2283262). An outline of the steps: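 Membranes from SK-N-MC cells pretreated with isoproterenol and 8-bromo-cAMP were used in a radioligand competitive displacement binding assay. Binding was read by filter-based scintillation counting 1 hour after dosing. Primary screening was in duplicate at 25 uM, with concentration series in follow-up.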
For the compound `CCC(=O)C(CC(C)N(C)C)(c1ccccc1)c1ccccc1` (stereo unspecified), the compound was called inactive.
The same measure, in the same setting: under `CCN1CCC2(CC1)COc1cc3c(cc12)N(C(=O)c1ccc(-c2ccc(-c4nnc(C)o4)cc2C)cc1)CC3` stands “inactive”.
`CC(=O)[O][Hg][c]1ccccc1`: the AC50 was 6.02 µM (active).
For `C=C(C)C(=O)[O][Sn]([CH2]CCC)([CH2]CCC)[CH2]CCC`, the AC50 was 25 µM (active).
`CN(C)N=O`: the outcome was inactive.
